According to the antibiotic and cytotoxicity screens of Wong et al. (2023):
The campaign covered roughly 39,000 compounds. About 3,300 (8.5%) were called active. Only a selection was taken, and actives are over-represented in it overall.

Test system: HepG2
Assay: cytotoxicity call (relative viability < 0.9)
Details: 10 µM

| Structure (SMILES) | cytotoxicity call |
| --- | --- |
| C[C@@H]1CN([C@@H](C)CO)S(=O)(=O)c2ccc(C#CCN(C)C)cc2O[C@H]1CN(C)Cc1ccccn1 | inactive |
| C/C=C/c1ccc2c(c1)O[C@@H](CN(C)Cc1ccc(C(=O)O)cc1)[C@H](C)CN([C@H](C)CO)S2(=O)=O | inactive |
| Cc1ccc(S(=O)(=O)N(C)C[C@@H]2Oc3ncc(C#Cc4ccc(F)cc4)cc3C(=O)N([C@H](C)CO)C[C@@H]2C)cc1 | inactive |
| C[C@@H]1CN([C@H](C)CO)C(=O)c2cc(NC(=O)C3CCCCC3)ccc2O[C@@H]1CN(C)Cc1ccc(-c2ccccc2)cc1 | active |
| CCCCC(O)c1ccccc1 (stereo not given) | inactive |
| C[C@@H]1CCCCO[C@H](CN(C)S(=O)(=O)c2ccc(F)cc2)[C@@H](C)CN([C@@H](C)CO)C(=O)c2cc(NC(=O)Nc3cccc4ccccc34)ccc2O1 | inactive |
| COCC#Cc1ccc2c(c1)O[C@@H](CN(C)S(=O)(=O)c1ccc(F)cc1)[C@H](C)CN([C@@H](C)CO)S2(=O)=O | inactive |
| Cc1ccc(S(=O)(=O)N(C)C[C@H]2Oc3ncc(C#CCC(C)C)cc3C(=O)N([C@@H](C)CO)C[C@H]2C)cc1 | active |
| O=C(Cn1cc([N+](=O)[O-])cn1)n1cccn1 | inactive |
| C[C@@H]1CN([C@H](C)CO)C(=O)c2cc(NC(=O)Cc3cn(C)c4ccccc34)ccc2O[C@@H]1CN(C)Cc1ccc(-c2ccccc2)cc1 | inactive |
| CC(C)(C)S(=O)N1Cc2cc(C(=O)N[C@@H]3CCN(Cc4ccccc4)C3)nc(-c3cccc(-c4cccc(F)c4)c3)c2[C@@H]1CCO (stereo not given in full) | inactive |
| CC(C)(C)c1ccc(C(=O)CCCN2CCC(OC(c3ccccc3)c3ccccc3)CC2)cc1 | active |
| Cc1noc(C)c1NC(=O)Nc1ccc2c(c1)C(=O)N([C@@H](C)CO)C[C@H](C)[C@H](CN(C)CC1CCCCC1)OCCCC[C@@H](C)O2 | inactive |
| CCCN1CCC2(CC1)NC(=O)N(CC(=O)N1CCN(C(=O)OCC)CC1)C2=O | inactive |
| C[C@@H]1CCCCO[C@H](CN(C)C(=O)Nc2ccccc2)[C@H](C)CN([C@@H](C)CO)C(=O)c2cc(NS(=O)(=O)c3ccc(Cl)cc3)ccc2O1 | inactive |
| C[C@@H]1CN([C@H](C)CO)C(=O)c2cc(NS(=O)(=O)c3cccs3)ccc2O[C@@H](C)CCCCO[C@@H]1CN(C)Cc1ccc(C(F)(F)F)cc1 | inactive |
| C[C@H](CO)N1C[C@H](C)[C@@H](CN(C)Cc2ccc(C(F)(F)F)cc2)OCCCC[C@H](C)Oc2ccc(NS(=O)(=O)c3cccs3)cc2C1=O | inactive |
| C[C@@H]1CCCCO[C@@H](CN(C)C(=O)NC2CCCCC2)[C@H](C)CN([C@@H](C)CO)C(=O)c2cc(NC(=O)Nc3ccc(C(F)(F)F)cc3)ccc2O1 | inactive |
| COc1ccc(NC(=O)N(C)C[C@@H]2OCCCC[C@@H](C)Oc3ccc(NS(=O)(=O)c4ccc(F)cc4)cc3C(=O)N([C@H](C)CO)C[C@@H]2C)cc1 | inactive |
| C[C@H](CO)N1C[C@H](C)[C@H](CN(C)Cc2ccc(C(F)(F)F)cc2)Oc2c(NC(=O)CCCCCC(=O)Nc3ccccc3N)cccc2C1=O | inactive |

| Structure (SMILES) | cytotoxicity call |
| --- | --- |
| Cc1noc(C)c1NC(=O)N(C)C[C@H]1Oc2ccc(NC(=O)c3ccncc3)cc2CC(=O)N([C@H](C)CO)C[C@H]1C | inactive |
| C[C@@H]1CN([C@@H](C)CO)C(=O)c2cc(C#C[C@@H](C)O)cnc2O[C@H]1CN(C)Cc1cncnc1 | inactive |
| C[C@@H]1CN([C@H](C)CO)C(=O)Cc2cc(NC(=O)CCN3CCOCC3)ccc2O[C@@H]1CN(C)Cc1ccncc1 | inactive |
| COc1ccc(NC(=O)Nc2ccc3c(c2)[C@@H]2C[C@@H](CC(=O)NCc4ccccn4)O[C@H](CO)[C@@H]2O3)cc1 | inactive |
| C[C@H](CO)N1C[C@H](C)[C@H](CN(C)S(=O)(=O)c2cccs2)Oc2c(NC(=O)c3ccncc3)cccc2C1=O | inactive |
| COc1ccc(NC(=O)Nc2ccc3c(c2)C(=O)N([C@@H](C)CO)C[C@@H](C)[C@@H](CN(C)C(=O)Nc2cccc4ccccc24)OCCCC[C@H](C)O3)cc1 | inactive |
| COc1ccc(CN(C)C[C@H]2OCCCC[C@@H](C)Oc3ccc(NC(=O)Nc4ccc5c(c4)OCO5)cc3C(=O)N([C@@H](C)CO)C[C@H]2C)cc1 | inactive |
| C[C@H]1CCCCO[C@H](CN(C)CC2CCCCC2)[C@@H](C)CN([C@@H](C)CO)C(=O)c2cc(NC(=O)Nc3ccc(F)cc3)ccc2O1 | active |
| C[C@@H]1CN([C@H](C)CO)C(=O)Cc2cc(NC(=O)Nc3ccc(C(F)(F)F)cc3)ccc2O[C@H]1CN(C)C(=O)Nc1ccc2c(c1)OCO2 | inactive |
| Cc1noc(C)c1S(=O)(=O)Nc1ccc2c(c1)C(=O)N([C@H](C)CO)C[C@@H](C)[C@H](CN(C)CC1CC1)O2 | inactive |
| CC(C)NC(=O)Nc1ccc2c(c1)C(=O)N([C@@H](C)CO)C[C@@H](C)[C@H](CN(C)Cc1ccc(Oc3ccccc3)cc1)O2 | inactive |
| CC(C)(C)S(=O)N1Cc2cc(C(=O)N3CCN(Cc4ccccc4)CC3)nc(-c3cccc(-c4cc5ccccc5o4)c3)c2[C@H]1CCO (stereo not given in full) | active |
| COCC(=O)Nc1ccc2c(c1)C(=O)N(C)[C@@H]1CC[C@@H](CC(=O)N3CCc4ccccc4C3)O[C@@H]1CO2 | inactive |
| C[C@H]1CN([C@@H](C)CO)C(=O)c2cc(NC(=O)C3CC3)ccc2O[C@H]1CN(C)S(=O)(=O)c1cn(C)cn1 | inactive |
| Cc1ccc(S(=O)(=O)N[C@@H](Cc2ccccc2)C(=O)NCCn2cc(-c3cccc(/C=C/C(=O)NO)c3)nn2)cc1 | inactive |
| C[C@@H]1CN([C@H](C)CO)C(=O)c2cc(NC(=O)Nc3ccccc3)ccc2O[C@H]1CN(C)S(=O)(=O)c1cn(C)cn1 | active |
| C[C@@H]1CN([C@H](C)CO)C(=O)c2cc(NC(=O)NC3CCCCC3)ccc2O[C@H]1CN(C)C(=O)Nc1ccc(C(F)(F)F)cc1 | inactive |
| C[C@@H](N)c1nc2c(s1)CCCC2 | inactive |
| C[C@@H]1CN([C@@H](C)CO)C(=O)c2cc(NC(=O)Cc3ccccc3)ccc2O[C@@H]1CN(C)S(C)(=O)=O | inactive |
| Cc1cc(O)c(C(=O)/C=C/N(C)C)c(=O)o1 | inactive |

| Structure (SMILES) | cytotoxicity call |
| --- | --- |
| C[C@H]1CN([C@@H](C)CO)C(=O)c2cc(NS(=O)(=O)c3ccc(Cl)cc3)ccc2O[C@@H]1CN(C)Cc1ccc(Oc2ccccc2)cc1 | active |
| CCCC(=O)Nc1ccc2c(c1)OC[C@@H](C)N(S(=O)(=O)c1cn(C)cn1)C[C@@H](C)[C@H](OC)CN(C)C2=O | inactive |
| CO[C@H]1CN(C)C(=O)c2ccc(NS(=O)(=O)c3cn(C)cn3)cc2OC[C@@H](C)N(Cc2cccc(F)c2)C[C@H]1C | inactive |
| C[C@@H]1CN([C@H](C)CO)S(=O)(=O)c2ccc(C#Cc3ccncc3)cc2O[C@H]1CN(C)S(=O)(=O)c1ccc(F)cc1 | active |
| C[C@@H]1CN([C@H](C)CO)C(=O)Cc2cc(NC(=O)C3CCCCC3)ccc2O[C@H]1CN(C)Cc1ccc(Oc2ccccc2)cc1 | inactive |
| COc1ccc(S(=O)(=O)N(C)C[C@@H]2Oc3c(NC(=O)Nc4cccc5ccccc45)cccc3C(=O)N([C@@H](C)CO)C[C@H]2C)cc1F | inactive |
| O=C(C[C@@H]1C[C@H]2c3cc(NC(=O)Nc4ccccc4F)ccc3O[C@H]2[C@@H](CO)O1)NCc1ccc(Oc2ccccc2)cc1 | inactive |
| COc1ccc(S(=O)(=O)N(C)C[C@H]2Oc3c(cccc3N(C)C)C(=O)N([C@@H](C)CO)C[C@@H]2C)cc1 | inactive |
| C[C@H]1CN([C@@H](C)CO)C(=O)Cc2cc(NC(=O)CCCCCC(=O)Nc3ccccc3N)ccc2O[C@@H]1CN(C)Cc1ccc(C(F)(F)F)cc1 | inactive |
| C[C@@H]1CCCCO[C@@H](CN(C)S(=O)(=O)c2ccc(Cl)cc2)[C@@H](C)CN([C@H](C)CO)C(=O)c2cc(NC(=O)c3ccccc3)ccc2O1 | inactive |
| C[C@@H]1CN([C@@H](C)CO)C(=O)c2cc(NC(=O)Cc3ccccc3)ccc2O[C@@H](C)CCCCO[C@@H]1CN(C)C(=O)Nc1cccc2ccccc12 | active |
| CC(=O)N[C@H](Cc1ccc2ccccc2c1)C(=O)N[C@H](Cc1ccc(Cl)cc1)C(=O)N[C@H](Cc1cccnc1)C(=O)N[C@@H](CO)C(=O)N[C@@H](Cc1ccc(NC(=O)[C@@H]2CC(=O)NC(=O)N2)cc1)C(=O)N[C@H](Cc1ccc(NC(N)=O)cc1)C(=O)N[C@@H](CC(C)C)C(=O)N[C@@H](CCCCNC(C)C)C(=O)N1CCC[C@H]1C(=O)N[C@H](C)C(N)=O | inactive |
| O=C(C[C@H]1CC[C@H]2[C@@H](COC[C@@H](O)CN2C(=O)Nc2ccc(Cl)c(Cl)c2)O1)NCc1ccncc1 | inactive |
| NCCSC12CC3CC(CC(C3)C1)C2 | inactive |
| C[C@@H]1CN([C@@H](C)CO)C(=O)CCCn2nncc2CO[C@H]1CN(C)C(=O)c1ccc(N2CCN(C)CC2)cc1 | inactive |
| C[C@@H]1CN([C@@H](C)CO)C(=O)Cc2cc(NC(=O)Nc3ccc(C(F)(F)F)cc3)ccc2O[C@@H]1CN(C)C(=O)Nc1ccc2c(c1)OCO2 | active |
| NCCc1nc(-c2ccccc2)cs1 | inactive |
| NCc1cc2ccc(F)cc2[nH]c1=O | inactive |
